This excerpt belongs to a sample that is enriched for hits.
Dicer inh: inhibitors of human Dicer processing of pre-microRNA; Q9UPY3; z-score at 25 µM; 47,000 compounds, 6% hits; cat-ELCCA pre-miR-21 Dicer processing, chemiluminescence; active compounds read high; in the data active means z-score above about 3, passing the limit was not always enough;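 further: plate controls were vehicle for no effect and no enzyme for full effect; higher signal means more uncleaved substrate so more Dicer inhibition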
* = called active by the depositor.

SMILES | Dicer inh
CC1(C)CC(=O)C2=C(C1)Nc1cc3c(cc1C2c1ccc(Br)cc1)OCO3 (stereo not given) | 4.7*
O=C(COc1ccccc1)N(Cc1cccs1)C1CCS(=O)(=O)C1 (stereo not given) | 3.1*
Cc1ccc(SC(=O)N2CCOCC2)cc1 | -0.58
O=C(O)c1coc2c1/C(=N/Nc1c(Cl)cc(Cl)cc1Cl)CCC2 | 3.8*
Cc1nc2c(cnn2-c2ccccc2)c(=O)n1NC(=O)Nc1ccc(Cl)c(Cl)c1 | 4.7*
Cc1cc(C)nc(NC2=NCC(=O)N2c2ccc(F)cc2)n1 | 1.4
Cc1ccc(-c2nc(NC(=O)c3ccccc3)sc2C)cc1Cl | 0.94
COc1ccc(O)c(C2=NN3C(C2)c2cccc(OC)c2OC3c2cccnc2)c1 (stereo not given) | 0.4
COc1cc(C)c(S(=O)(=O)N2CCN(S(=O)(=O)c3cc(C)c(OC)cc3C)C(C)C2)cc1C (stereo not given) | 0.65
CN(CCOC(=O)c1ccco1)C(C)(C)C | 3.4*
FC(F)(F)c1cccc(CSc2ncc(C(F)(F)F)cc2C(F)(F)F)c1 | 3*
COc1ccc(/C=N/NC(=O)c2sc(=S)n(-c3ccccc3)c2N)cc1 | -0.24
CCCN1C(=O)C2(/C(=C(/O)c3ccccc3)C(=O)C(=O)N2CCCOC)c2ccccc21 (stereo not given) | 5*
C=CCSc1nnc2c(n1)OC(c1ccccc1F)N(C(C)=O)c1ccccc1-2 (stereo not given) | -0.43
O=C1/C(=C/c2cccs2)CCCc2ccccc21 | 0.41
CCCCNC1=CC(=O)CC(C)(C)C1 | 1.8
CCN(S(=O)(=O)c1ccc(F)cc1)S(=O)(=O)c1c(C)c(C)c(C)c(C)c1C | -0.16
Clc1ccccc1CNc1nc2ccccc2n1CCN1CCCCC1 | 2.6
CCCc1nnc(NC(=O)C(CC)Sc2nnc3c4ccccc4n(C)c3n2)s1 (stereo not given) | 3.1*
O=C1C=C(NC2Cc3ccccc3C2)CC(c2ccccc2Cl)C1 (stereo not given) | -0.41
COC(=O)c1sccc1NC(=O)CC1NCCNC1=O (stereo not given) | -0.01
CCOC(=O)c1ccc2c(c1)C1C=CCC1C(c1ccc(Br)cc1)N2 (stereo not given) | 5.6*
O=c1c(-c2nnnn2-c2ccc(Cl)cc2)c[nH]c2ccccc12 | 0.28
COc1ccccc1OCc1nc2c3c4c(sc3ncn2n1)CCCCC4 | -0.5
CN(C)CCN1C(=O)C(=O)/C(=C(/O)c2ccccc2)C1c1ccc(Br)cc1 (stereo not given) | 0.89
SMILES | Dicer inh
c1ccc(-c2nc(NCCN3CCOCC3)c3ccccc3n2)cc1 | 3.3*
COc1cc([N+](=O)[O-])c(C)cc1Sc1ccc(C)cc1 | -0.13
CN(C)Cc1ccc(O)c(CN(C)C)n1 | -1.7
CCOC(=O)c1cnn(-c2ccccc2)c1NC(=O)Nc1cccc(Cl)c1 | -0.56
O=C(Nc1ccc(F)cc1F)c1ccc2ncccc2c1 | 1.1
O=C(CSc1nc(-c2cccs2)cc(C(F)(F)F)n1)NCc1ccco1 | 0.51
COC(=O)c1[nH]n(-c2c(C)cccc2Cl)c(=O)c1N=O | -1.2
CCC(=O)Oc1cc(C)c2sc3ccccc3c(=O)c2c1 | 4.4*
CSc1sc(C(=O)O)c2c1C(=O)CC(C)(C)C2 | 0.03
O=c1[nH]c2ccccc2n1Cc1ccc(Cl)cc1 | 0.77
CC1(C)CC(=O)C2=C(C1)NC1=C(C(=O)CC(C)(C)C1)C2c1ccccc1 | -0.35
C=C(C)c1cccc(C(C)(C)NC(=O)NCCc2ccccc2)c1 | 1.2
Cc1cccnc1N1C(=O)C2C3c4ccccc4C(c4ccccc43)C2C1=O (stereo not given) | 0.69
O=C(CN1CCOCC1)N1c2ccccc2CCc2ccccc21 | 2.6
O/N=C/c1c(-c2ccc(Cl)cc2)[nH]c2ccccc12 | 5*
O=C(CSCc1ccc(Cl)cc1)Nc1nnc(SCC(=O)Nc2ccc(F)c(F)c2F)s1 | -0.74
CC(=O)c1ccccc1OC(=O)c1c(Cl)cccc1Cl | 0.47
O=c1oc2ccc(NS(=O)(=O)c3ccc(Cl)cc3)cc2s1 | 9.8*
CC(=O)N1CCN(CCn2c(C)c3c(=O)n(-c4nc5ccccc5s4)[nH]c3cc2=O)CC1 | -0.51
Cc1cc(-c2c(C(=O)N3CCCCC3)c(C)nn2-c2cccc(C(F)(F)F)c2)no1 | 1.1
CS(=O)(=O)N1N=C(c2cccs2)CC1c1cn(-c2ccccc2)nc1-c1cccs1 (stereo not given) | 1.2
O=C(C1=C(O)C(=O)N(Cc2cccnc2)C1c1ccc(F)cc1)c1ccco1 (stereo not given) | -1.4
O=C1C(Oc2ccc(Cl)cc2)C(c2ccc3c(c2)OCO3)N1CC1CCCO1 (stereo not given) | 0.87
O=C(O)c1ccc2nc(CCc3ccccc3)[nH]c2c1 | -0.38
CC1=NN(c2ccc(C)cc2)C(=O)C1=C1SCCCS1 | 1.7
SMILES | Dicer inh
CSc1ccc(C2Nc3ccccc3NC3=C2C(=O)CC(c2ccc4c(c2)OCO4)C3)cc1 (stereo not given) | 4.6*
O=C1CSC(c2cccnc2)N1CCN1C(=O)CSC1c1cccnc1 (stereo not given) | -0.8
CC(C)CNC(=S)NC(=O)c1csc([N+](=O)[O-])c1 | 1.1
C=CCN1C(=O)C(O)(CC(=O)c2c(C)cc(C)cc2C)c2ccccc21 (stereo not given) | 0.2
CCCCC(CC)CNC(=O)C1C2C=CC(O2)C1C(=O)O (stereo not given) | -0.18
COc1ccc(C2N=C(N)Nc3nc4ccccc4n32)cc1 (stereo not given) | -0.05
COC(=O)CSc1nc2ccc(Cl)cc2s1 | 0.92
CSc1ccccc1NC(=O)c1cnn2c(C(F)(F)F)cc(-c3ccco3)nc12 | 1.8
Cc1c(C)c(C)c(S(=O)(=O)Nc2ccc(Cl)cc2Cl)c(C)c1C | -0.12
CCN(c1nc(C)cc(OC)n1)S(=O)(=O)c1ccc(C)cc1 | 2.1
Clc1cc2nsnc2cc1Cl | 0.42
Cc1ccc2ccc(C(Nc3ccccn3)c3ccc(F)cc3)c(O)c2n1 (stereo not given) | 5.6
CC(=O)C1CNc2ccccc2C1(O)c1ccccc1 (stereo not given) | 0.68
Cn1nc(-c2ccc(S(=O)(=O)NNC(=O)c3cccc(Cl)c3)s2)cc1C(F)(F)F | 1.6
CN1CCN(c2c3c(nc4ccccc24)-c2ccccc2CC3)CC1 | -0.3
CCOC(=O)C1=C(C)Nc2nc3ccccc3n2C1c1ccccc1C (stereo not given) | 0.04
CC(=O)CSc1nsc(SCC(C)=O)n1 | -2.4
O=C1CC(c2ccccc2)Sc2nc(-c3ccc(F)cc3)nn21 (stereo not given) | -0.47
Cc1cc(C)c2c(N)c(C(=O)NNC(=S)NCc3ccccc3)sc2n1 | 3*
CCN1CN=C(SCc2ccccc2Cl)NC1 | -1.8
CC1(C)NC(=O)N(CC(O)COc2ccc(Br)cc2)C1=O (stereo not given) | 3.1*
Cc1[nH][nH]c(=O)c1C(c1c(C)[nH][nH]c1=O)c1c[nH]c2ccccc12 | -6.8
CCOC(=O)/C=C(\C)NC(=O)c1c(-c2c(Cl)cccc2Cl)noc1C | -0.17
C=CC(=O)NC(O)C(O)NC(=O)C=C (stereo not given) | -0.75
COc1cc(C)nc(N(C#N)C(C)C)n1 | -1.6
SMILES | Dicer inh
Cc1ccc2c(c1)C(C)(C)C1(/C=C/c3ccc(Br)cc3)NC(=O)CN21 (stereo not given) | -0.67
N#C/C(=C\c1ccc(Cl)cc1)C(N)=O | 1.8
CC(=O)Nc1cc(Cl)c(Cl)cc1NC(C)=O | -0.87
CC12CNC3(CO)CC1CCC32C (stereo not given) | -1.8
O=C(NCc1sccc1COc1ccc(Cl)cc1)Nc1ccccc1F | 4.5*
O=S(=O)(Nc1ccc(F)cc1)c1cc(Cl)c(Cl)cc1Cl | -0.49
COc1nc(C)ccc1-c1noc(-c2ccc(Cl)cc2)n1 | 0.36
CC(C)(C)c1ccc(OCC(=N)N)cc1 | -2.5
Oc1ccccc1/C=N/NC(=S)Nc1cccc(Cl)c1 | 13*

Source: PubChem (Center for Chemical Genomics, University of Michigan)
